We go through 53 compounds from PubChem BioAssay (EPA / NIEHS).

For test [1], the target named is Retinoic acid receptor RXR-alpha (Homo sapiens) (UniProt P19793). As to the kind of experiment: ATG_RXRa_TRANS: Attagene TRANS-FACTORIAL HepG2 Assay for human Retinoid X Receptor alpha (RXRa) (AID 2283012). In short, it runs like this:
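Read-out: fluorescent reporter-transcript fragments quantified by capillary electrophoresis after RT-PCR. Transiently transfected HepG2 cells carrying GAL4-UAS reporters and NR-GAL4 chimeras were exposed to chemical for 24 h; activity scored as increase over DMSO.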

Test [2] addresses human Retinoid X Receptor beta (RXRb), RXRB (gene 6257) (UniProt P28702). As to the kind of experiment: ATG_RXRb_TRANS: Attagene TRANS-FACTORIAL HepG2 Assay for human Retinoid X Receptor beta (RXRb) (AID 2283013). Put shortly:
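Read-out: reporter mRNA induction via RT-PCR plus capillary electrophoresis fluorescence, analysed as signal increase relative to DMSO. Cells were human HepG2, transiently transfected with GAL4-UAS reporter constructs and chimeric receptor-Gal4 fusions, dosed for 24 h.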

The target in test [3] is human Thyroid Receptor alpha (THRa1), THRA (gene 7067) (UniProt P10827). As to the kind of experiment: ATG_THRa1_TRANS: Attagene TRANS-FACTORIAL HepG2 Assay for human Thyroid Receptor alpha (THRa1) (AID 2283014). Put shortly:
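Transient HepG2 transfection, NR-Gal4 chimera driving GAL4-UAS reporters; 24 h compound exposure; total RNA, oligo(dT) RT, PCR, fluorescent primer extension, capillary electrophoresis. Upward direction vs DMSO control.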

Read-out in test [4]: E-selectin (Homo sapiens) (UniProt P16581)
Nature of the test: BSK_3C_Eselectin: BioMAP Diversity Plus: 3C Assay for Eselectin Biomarker Activity (AID 2283015; active = hit-call score of the fitted dose curve at least 0.9, where 1 is the maximum; inactive = score below 0.9;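 also: cell surface E-selectin protein quantified by ELISA 24 h after dosing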). To be noted: primary human endothelial cells (HUVEC); actives raise or lower the signal. In short, it runs like this:
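HUVEC, 3C stimulation; compound exposure 24 h; E-selectin by ELISA; gain- or loss-of-signal fitted bidirectionally vs DMSO baseline.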

Read-out in test [5]: Interleukin-1 alpha (IL1a), IL1A (gene 3552)
As to the kind of experiment: BSK_BE3C_IL1a: BioMAP Diversity Plus: BE3C Assay for Interleukin-1 alpha (IL1a) Biomarker Activity (AID 2283016; active = hit-call score of the fitted dose curve at least 0.9, where 1 is the maximum; inactive = score below 0.9). Conditions: primary human bronchial epithelial cells; actives raise or lower the signal. In short, it runs like this: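 ELISA read-out of IL-1a from human lung bronchial epithelial primary cells, 24 h post-dose. Gain or loss of signal fitted relative to DMSO negative control.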

Read-out in test [6]: Monocyte Chemoattractant Protein-1 (MCP1), CCL2 (gene 6347)
As to the kind of experiment: BSK_3C_MCP1: BioMAP Diversity Plus: 3C Assay for Monocyte Chemoattractant Protein-1 (MCP1) Biomarker Activity (AID 2283017; active = hit-call score of the fitted dose curve at least 0.9, where 1 is the maximum; inactive = score below 0.9). To be noted: primary human endothelial cells (HUVEC); actives raise or lower the signal. In short, it runs like this: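 HUVEC, 3C system; 24 h chemical exposure; MCP-1 by ELISA; bidirectional curve fit vs DMSO baseline.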

Read-out in test [7]: Human Leukocyte Antigen - DR isotype (HLADR), HLA-DRA (gene 3122)
Nature of the test: BSK_3C_HLADR: BioMAP Diversity Plus: 3C Assay for Human Leukocyte Antigen - DR isotype (HLADR) Biomarker Activity (AID 2283019; active = hit-call score of the fitted dose curve at least 0.9, where 1 is the maximum; inactive = score below 0.9;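 also: ELISA of cell-surface HLA-DR on HUVEC 24 h after dosing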). Conditions: primary human endothelial cells (HUVEC); actives raise or lower the signal. Put shortly: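 HUVEC, 3C stimulation, 24 h post-dose; HLA-DR by ELISA; bidirectional curve fit vs DMSO baseline; gain or loss of signal scored.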

Read-out in test [8]: Interleukin-8 (IL8), CXCL8 (gene 3576)
Nature of the test: BSK_3C_IL8: BioMAP Diversity Plus: 3C Assay for Interleukin-8 (IL8) Biomarker Activity (AID 2283020; active = hit-call score of the fitted dose curve at least 0.9, where 1 is the maximum; inactive = score below 0.9). Conditions: primary human endothelial cells (HUVEC); actives raise or lower the signal. In short, it runs like this: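 HUVEC, 3C stimulation; 24 h compound exposure; IL-8 read by ELISA; gain or loss of signal fitted relative to DMSO control.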

Read-out in test [9]: Monokine induced gamma interferon (MIG), CXCL9 (gene 4283)
As to the kind of experiment: BSK_3C_MIG: BioMAP Diversity Plus: 3C Assay for Monokine induced gamma interferon (MIG) Biomarker Activity (AID 2283021; active = hit-call score of the fitted dose curve at least 0.9, where 1 is the maximum; inactive = score below 0.9). Conditions: primary human endothelial cells (HUVEC); actives raise or lower the signal. In short, it runs like this:
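HUVEC, 3C system; 24 h chemical exposure; MIG by ELISA; bidirectional fit vs DMSO baseline.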

Results filed as inconclusive are left out. The source made the active and inactive calls. The calls were made as follows, unless noted: active = hit-call score of the fitted dose curve at least 0.9, where 1 is the maximum; inconclusive = response in the unintended direction; inactive = score below 0.9.

Chain of human Thyroid Receptor alpha (THRa1), THRA (gene 7067) (P10827 whole entry, looked up, the tested form may be a part): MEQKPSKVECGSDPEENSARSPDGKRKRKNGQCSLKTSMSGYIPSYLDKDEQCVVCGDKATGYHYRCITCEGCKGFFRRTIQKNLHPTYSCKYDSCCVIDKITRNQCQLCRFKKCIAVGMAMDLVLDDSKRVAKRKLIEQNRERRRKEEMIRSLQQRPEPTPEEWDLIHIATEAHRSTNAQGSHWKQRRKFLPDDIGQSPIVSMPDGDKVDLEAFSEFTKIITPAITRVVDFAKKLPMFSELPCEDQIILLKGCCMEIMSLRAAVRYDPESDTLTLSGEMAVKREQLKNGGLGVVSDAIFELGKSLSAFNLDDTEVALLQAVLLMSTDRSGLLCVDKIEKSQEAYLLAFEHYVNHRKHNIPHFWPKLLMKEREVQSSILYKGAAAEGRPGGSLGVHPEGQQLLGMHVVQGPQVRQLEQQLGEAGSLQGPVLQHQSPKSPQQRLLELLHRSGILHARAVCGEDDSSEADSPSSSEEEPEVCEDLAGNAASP
Chain of human Retinoid X Receptor beta (RXRb), RXRB (gene 6257) (P28702 whole entry, looked up, the tested form may be a part): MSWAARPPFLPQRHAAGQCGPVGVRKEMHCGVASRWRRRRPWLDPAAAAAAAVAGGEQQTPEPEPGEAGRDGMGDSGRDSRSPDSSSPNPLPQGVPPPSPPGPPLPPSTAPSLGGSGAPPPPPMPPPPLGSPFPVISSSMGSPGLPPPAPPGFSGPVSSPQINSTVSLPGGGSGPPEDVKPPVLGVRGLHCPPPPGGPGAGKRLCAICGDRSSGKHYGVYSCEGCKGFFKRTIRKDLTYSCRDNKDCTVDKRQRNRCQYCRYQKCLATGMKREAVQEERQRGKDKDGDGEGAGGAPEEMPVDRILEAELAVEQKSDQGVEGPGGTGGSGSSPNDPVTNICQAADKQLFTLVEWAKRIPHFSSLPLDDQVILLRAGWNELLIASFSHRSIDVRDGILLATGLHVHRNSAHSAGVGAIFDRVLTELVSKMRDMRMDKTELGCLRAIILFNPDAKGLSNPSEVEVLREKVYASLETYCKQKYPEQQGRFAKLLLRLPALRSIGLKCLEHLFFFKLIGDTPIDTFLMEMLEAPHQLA
Chain of Retinoic acid receptor RXR-alpha (Homo sapiens) (P19793 whole entry, looked up, the tested form may be a part): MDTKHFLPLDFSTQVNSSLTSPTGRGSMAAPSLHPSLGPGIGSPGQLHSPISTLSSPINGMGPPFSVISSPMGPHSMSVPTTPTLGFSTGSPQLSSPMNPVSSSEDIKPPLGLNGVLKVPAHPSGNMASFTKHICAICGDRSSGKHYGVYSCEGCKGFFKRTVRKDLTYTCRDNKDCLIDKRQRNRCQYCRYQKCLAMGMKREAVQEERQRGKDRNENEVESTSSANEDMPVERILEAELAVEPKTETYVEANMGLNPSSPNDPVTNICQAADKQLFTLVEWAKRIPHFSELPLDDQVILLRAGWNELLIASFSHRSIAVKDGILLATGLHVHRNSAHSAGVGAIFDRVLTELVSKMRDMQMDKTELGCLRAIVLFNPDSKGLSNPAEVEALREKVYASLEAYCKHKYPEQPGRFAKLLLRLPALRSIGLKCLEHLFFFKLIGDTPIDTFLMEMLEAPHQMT
Chain of E-selectin (Homo sapiens) (P16581 whole entry, looked up): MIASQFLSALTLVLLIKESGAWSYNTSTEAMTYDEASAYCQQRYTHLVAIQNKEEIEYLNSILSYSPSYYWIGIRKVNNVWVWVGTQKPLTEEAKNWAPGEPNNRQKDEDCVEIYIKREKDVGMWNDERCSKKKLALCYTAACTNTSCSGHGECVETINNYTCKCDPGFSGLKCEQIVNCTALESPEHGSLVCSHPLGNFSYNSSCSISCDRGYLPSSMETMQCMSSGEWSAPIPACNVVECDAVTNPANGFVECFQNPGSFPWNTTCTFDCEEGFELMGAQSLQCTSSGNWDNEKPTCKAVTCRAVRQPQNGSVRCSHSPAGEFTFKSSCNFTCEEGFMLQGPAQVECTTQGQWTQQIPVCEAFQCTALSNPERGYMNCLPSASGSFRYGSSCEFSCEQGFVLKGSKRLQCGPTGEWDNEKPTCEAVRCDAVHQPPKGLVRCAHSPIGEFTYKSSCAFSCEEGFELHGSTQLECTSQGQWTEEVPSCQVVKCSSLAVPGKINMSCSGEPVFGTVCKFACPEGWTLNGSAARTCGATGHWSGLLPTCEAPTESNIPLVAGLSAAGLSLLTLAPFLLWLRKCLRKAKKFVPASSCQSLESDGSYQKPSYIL

On to `CCCCCCCC/C=C\CCCCCCCC(=O)O`, for which the outcome in [1] and in test [3] was inactive. Further, in [2], the AC50 is 68 µM (active).

`OC1CCCCCCCCCCC1`: in test [1], the call was inactive. In [2], the AC50 was 44.6 µM (active).

On to `CCN(CCC#N)c1ccc(N=Nc2c(Cl)cc([N+](=O)[O-])cc2Cl)cc1`, for which the compound was classed as inactive in test [1].

Take `O=C(O)Cc1c(Cl)ccc(Cl)c1Cl`: the compound was classed as inactive in test [1].

Consider `O=C(c1ccccc1)C1CCC1`, for which the outcome in test [1] and in [2] was inactive.

Regarding `N#CCc1ccc(Cl)cc1Cl`, the compound was classed as inactive in test [1] and in [2].

With `COC=O`, the call in [1] and in test [2] was inactive.

With `C=CC(C)(CCC=C(C)C)OC(=O)C(C)C` (stereo unspecified), the outcome in [1] and in test [3] was inactive. The AC50 in test [2] is 57.4 µM (active).

Consider `CCCCCCCCC(=O)OCC`, for which the outcome in [1], in test [2] and in [3] was inactive.

Take `Cc1cccc(N(C)C(=S)Oc2ccc3ccccc3c2)c1`: the call in test [1] was inactive. In addition, the AC50 in test [2] was 32.6 µM (active).

For `COc1ccc(-c2coc3cc(O)ccc3c2=O)cc1`, the compound was called inactive in test [1] and in [2].

Consider `CCCCCC/C=C\CCCCCCCC(=O)O`, for which the outcome in test [1] was inactive. In addition, the AC50 in test [2] was 77 µM (active).

`CCCCC(CC)COC(=O)c1ccccc1` (stereo unspecified): the compound was called inactive in test [1] and in [3]. For the same compound, the AC50 in [2] is 60.9 µM (active).

With `COc1cc(NC(=O)CC(C)=O)c(OC)cc1Cl`, the compound was called inactive in test [1] and in test [2].

On to `C=CC(C)(CCC=C(C)C)OC(=O)CC(C)C` (stereo unspecified), for which the compound was called inactive in test [1]. In addition, in test [2], the AC50 is 30.5 µM (active).

In the case of `O=C1Nc2ccccc2C1(c1ccc(O)cc1)c1ccc(O)cc1`, in [1], the compound was classed as inactive.

For the compound `O=C1CCCCCCCCCCC(=O)OCCO1`, the result in test [1] and in [2] was inactive.

`Cc1ccc2c(c1)C(=O)c1ccccc1C2=O`: the result in [1] and in [2] was inactive.

For `C=CCCCCCCCCC(=O)OCCCC`, the compound was classed as inactive in [1]. Besides, the AC50 in [2] is 104 µM (active).

As to `C=C[C@](C)(O)CC[C@@H]1[C@@]2(C)CCCC(C)(C)[C@@H]2CC[C@@]1(C)O`, the compound was called inactive in test [1].

Take `CCCCCCCCCCOS(=O)(=O)O`: the compound was called inactive in test [1] and in test [2].

For the compound `CC(C)C1=CC2=CC[C@@H]3[C@](C)(CCC[C@@]3(C)C(=O)O)[C@H]2CC1`, the outcome in test [1] and in test [2] was inactive.

Consider `O=S(=O)(Oc1ccc(Cl)cc1Cl)c1ccccc1`, for which the result in test [1], in test [2] and in test [3] was inactive.

Consider `CC(C)(C)c1ccc(-c2ccc(C(C)(C)C)cc2)cc1`, for which the outcome in test [1] and in test [2] was inactive.

On to `CCCCCCCC/C=C\CCCCCCCC(=O)OCCO`, for which the compound was classed as inactive in test [1]. The half-maximal activity concentration (AC50) in test [2] is 17.7 µM (active).

As for `O=S(=O)(O)c1ccc2cc(O)c(S(=O)(=O)O)cc2c1`, the result in [1] and in test [2] was inactive.

For `CC(C)c1ccc2c(C(C)C)cc(C(C)C)c(S(=O)(=O)O)c2c1`, the outcome in [1] was inactive. Also, the AC50 in test [2] is 18.2 µM (active).

For the compound `C(=CC=Nc1ccccc1)C=CNc1ccccc1`, the result in test [1] and in test [2] was inactive.

Take `CC(C)(Oc1ccc(C2CC2(Cl)Cl)cc1)C(=O)O` (stereo unspecified): the compound was classed as inactive in test [1] and in [2].

`CC/C=C\CCOC(=O)CCCCC`: the call in test [1] and in [2] was inactive.

For the compound `O=CN1CCCCC1`, the compound was classed as inactive in [1].

As to `CN1C(=O)N(C)C(O)C1O` (stereo unspecified), the outcome in [1], in test [2], in test [4], in test [5], in test [6] and in [7] was inactive. Further, the outcome in [8] and in [9] was inactive.

On to `O=C(Nc1ccccc1)c1ccccc1O`, for which the call in test [1] and in [3] was inactive.

As to `CCN(Cc1cccc(S(=O)(=O)O)c1)c1ccc(C(=C2C=CC(=[N+](CC)Cc3cccc(S(=O)(=O)[O-])c3)C=C2)c2ccccc2)cc1`, the compound was classed as inactive in [1], in test [2] and in [3].

Turning to `N[C@H]1C(O)O[C@H](CO)[C@H](O)[C@@H]1O` (stereo partly specified), the compound was classed as inactive in test [1] and in test [3].

For the compound `CCCCCCOC(=O)C(C)CC` (stereo unspecified), the compound was called inactive in [1] and in test [3].

As to `CC1(C)O[C@@H]2C[C@H]3[C@@H]4C[C@H](F)C5=CC(=O)C=C[C@]5(C)[C@@]4(F)[C@@H](O)C[C@]3(C)[C@]2(C(=O)CO)O1`, the result in [1], in test [2] and in [3] was inactive.

For the compound `CC1(C)O[C@@H]2C[C@H]3[C@@H]4C[C@H](F)C5=CC(=O)CC[C@]5(C)[C@H]4[C@@H](O)C[C@]3(C)[C@]2(C(=O)CO)O1`, the compound was classed as inactive in test [1] and in test [3]. Also, the AC50 in [2] was 31.8 µM (active).

As for `CC(=O)[C@@]1(O)CC[C@H]2[C@@H]3C[C@H](C)C4=CC(=O)C=C[C@]4(C)[C@@]3(F)[C@@H](O)C[C@@]21C`, the result in test [1], in [2] and in [3] was inactive.

With `CCOc1ccc(N)c([N+](=O)[O-])c1`, the compound was called inactive in test [1], in test [2] and in test [3].

With `CC(C)(C)C1CCCCC1=O` (stereo unspecified), the outcome in test [1] and in [3] was inactive.

Regarding `O=C(O)c1cc(Cl)cc([N+](=O)[O-])c1Cl`, the call in test [1] and in [3] was inactive.

Consider `O=C1CCCCCCCCCCCCCCCO1`, for which the compound was called inactive in test [1] and in test [3]. Further, the AC50 in test [2] was 70.4 µM (active).

As to `[Cl][Bi]([Cl])([c]1ccccc1)([c]1ccccc1)[c]1ccccc1`, the AC50 in test [1] was 5.6 µM (active); in [2], 1.04 µM (active). In test [3], the call was inactive.

`Nc1ccc(Oc2ccc(N)c(N)c2)cc1`: the compound was classed as inactive in test [1], in test [2] and in test [3].

With `O=C(c1ccccc1)c1ccc(O)c(O)c1O`, the result in test [1] and in test [3] was inactive.

As for `COC(=O)c1ccc2cc(C(=O)OC)ccc2c1`, the call in test [1] and in [3] was inactive.

As for `OCCN(CCO)c1ccccc1`, the call in [1], in [2] and in [3] was inactive.

As for `CC1=Nc2ccc3ccccc3c2C1(C)C`, the call in test [1], in test [2] and in test [3] was inactive.

Take `N#[N+]c1ccc2c(S(=O)(=O)[O-])cccc2c1O`: the outcome in [1], in test [2], in test [3], in test [4], in test [5] and in test [6] was inactive. The outcome in [7], in test [8] and in [9] was inactive.

As to `ON(Cc1ccccc1)Cc1ccccc1`, the call in [1], in test [2] and in test [3] was inactive.

For the compound `O=[N+]([O-])c1ccc(CO)cc1`, the compound was called inactive in test [1], in test [2] and in test [3].

`CC(C)COC(=O)C=Cc1ccccc1`: the result in test [1] and in test [3] was inactive.
